Experimental data published in PubChem BioAssay (Tox21).
Values without a mark were called inactive. Inconclusive results are not listed. Entries that show only a call come without a potency. Active and inactive are the calls of the source. Unless noted, the call rests on the fitted dose curve; in most records, active means well fitted curve in the direction sought with a large enough effect in the repeat runs; inconclusive means weak or mixed curves; inactive means no such curve, though single readings can be large; an effect the other way counts as inactive or inconclusive.

Key:
[1] = A CellTox Green Cytotoxicity Assay to monitor cytotoxicity in HepG2 cells - 0 hour (AID 1224882); further: nearly all actives have a fitted effect of over 35% in size
Summary of the method: (§1)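 First, HepG2 cells (600/well) mixed with reagent were plated; second, after 5 h at 37 C they received compounds via pintool; third, fluorescence was measured at 0 h through 40 h at 8 h intervals.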

[2] = A CellTox Green Cytotoxicity Assay to monitor cytotoxicity in HepG2 cells - 32 hour (AID 1224883); further: nearly all actives have a fitted effect of over 50% in size
Summary of the method: as §1

[3] = qHTS RealTime-Glo MT Cell Viability Assay in HepG2 cells - 16 hour (AID 1224885); further: nearly all actives have a fitted effect of over 50% in size
Summary of the method: (§2)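 Compound treatment began 5 h after plating HepG2 cells (600/well) with NanoLuc luciferase and prosubstrate. Plates stayed at 37 C for 40 h; luminescence was captured at six time points, 0 h through 40 h.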

[4] = qHTS RealTime-Glo MT Cell Viability Assay in HEK293 cells - 24 hour (AID 1224886); further: nearly all actives have a fitted effect of over 50% in size; further: potency means the concentration at half of the fitted maximal effect
Summary of the method: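 Quantitative high-throughput screen of the Tox21 10K library in HEK293: cells and RealTime-Glo reagents plated together, compound added at 5 h, luminescence monitored through 40 h at 37 C.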

[5] = qHTS RealTime-Glo MT Cell Viability Assay in HEK293 cells - 8 hour (AID 1224887); further: top concentration of the series differs between compounds; nearly all actives have a fitted effect of over 50% in size
Summary of the method: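 600 HEK293 cells per well, dispensed already mixed with RealTime-Glo MT reagents. Compound dosing came 5 h later. The same wells were read for luminescence at 0, 8, 16, 24, 32 and 40 h of exposure at 37 C.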

[6] = A CellTox Green Cytotoxicity Assay to monitor cytotoxicity in HEK293 cells - 16 hour (AID 1224888); further: nearly all actives have a fitted effect of over 35% in size
Summary of the method: (§3)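 Dead-cell fluorescence measured kinetically: asymmetric cyanine dye, HEK293, 600 cells/well, 5 h settle, 23 nL cpd/DMSO, 37 C, reads 0–40 h every 8 h.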

[7] = qHTS RealTime-Glo MT Cell Viability Assay in HepG2 cells - 0 hour (AID 1224889); further: nearly all actives have a fitted effect of over 50% in size
Summary of the method: as §2

[8] = A CellTox Green Cytotoxicity Assay to monitor cytotoxicity in HepG2 cells - 8 hour (AID 1224890); further: nearly all actives have a fitted effect of over 45% in size
Summary of the method: as §1

[9] = qHTS assay to identify small molecule antagonists of the estrogen receptor alpha (ER-alpha) signaling pathway using the BG1 cell line in the presence of 0.1 nM 17-beta-estradiol - cell viability counter screen (AID 1259241); further: nearly all actives have a fitted effect of over 40% in size
Summary of the method: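 VM7Luc4E2 cells (endogenous ER-alpha, 4×ERE-luciferase), hormone-starved 5 days in charcoal-stripped FBS, were treated with compounds plus 0.1 nM 17beta-estradiol for 22 hr at 37C; viability read in same wells as CellTiter-Fluor live-cell protease fluorescence.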

[10] = qHTS assay to identify small molecule antagonists of the androgen receptor (AR) signaling pathway using the MDA cell line in the presence of 0.5 nM R1881 - cell viability counter screen (AID 1259242); further: nearly all actives have a fitted effect of over 45% in size
Summary of the method: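 qHTS format. MDA-kb2 (MMTV-luc, AR/GR responsive) + cpd + 0.5 nM R1881 final, 16 hr 37C/0% CO2 → CellTiter-Fluor 30 min → fluorescence intensity.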

[11] = target: Androgen receptor (Homo sapiens) (UniProt P10275); assay: qHTS assay to identify small molecule antagonists of the androgen receptor (AR) signaling pathway using the MDA cell line in the presence of 0.5 nM R1881 (AID 1259243); further: nearly all actives have a fitted effect of over 50% in size; further: potency means the concentration at half of the fitted maximal effect
Chain of Androgen receptor (Homo sapiens) (P10275 whole entry, looked up): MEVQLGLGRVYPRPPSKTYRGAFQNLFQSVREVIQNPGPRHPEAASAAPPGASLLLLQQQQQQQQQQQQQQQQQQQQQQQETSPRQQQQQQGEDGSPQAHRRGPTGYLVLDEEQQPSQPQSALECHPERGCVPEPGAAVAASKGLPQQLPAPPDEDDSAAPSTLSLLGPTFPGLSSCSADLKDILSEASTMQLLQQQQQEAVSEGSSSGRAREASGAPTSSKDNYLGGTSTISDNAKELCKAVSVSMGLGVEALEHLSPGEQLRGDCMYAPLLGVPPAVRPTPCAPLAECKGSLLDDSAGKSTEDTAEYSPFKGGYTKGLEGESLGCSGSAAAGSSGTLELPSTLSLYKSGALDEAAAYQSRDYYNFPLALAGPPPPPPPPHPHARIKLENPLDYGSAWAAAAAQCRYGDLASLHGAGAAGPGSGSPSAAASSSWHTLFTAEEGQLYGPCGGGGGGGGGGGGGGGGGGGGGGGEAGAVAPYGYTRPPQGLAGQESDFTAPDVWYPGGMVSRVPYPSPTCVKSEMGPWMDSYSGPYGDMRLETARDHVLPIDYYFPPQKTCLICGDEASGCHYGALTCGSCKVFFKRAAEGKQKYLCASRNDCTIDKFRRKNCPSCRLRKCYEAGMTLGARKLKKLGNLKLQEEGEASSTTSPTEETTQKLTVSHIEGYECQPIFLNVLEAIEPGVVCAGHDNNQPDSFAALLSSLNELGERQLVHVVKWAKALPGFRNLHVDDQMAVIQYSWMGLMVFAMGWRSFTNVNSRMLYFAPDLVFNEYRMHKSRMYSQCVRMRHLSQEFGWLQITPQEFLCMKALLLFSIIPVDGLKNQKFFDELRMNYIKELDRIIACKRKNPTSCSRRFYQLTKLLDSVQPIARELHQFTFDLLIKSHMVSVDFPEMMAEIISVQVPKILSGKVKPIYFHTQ
Summary of the method: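 Antagonist mode quantitative HTS in MDA-kb2 MMTV-luciferase cells, agonist R1881 at 0.5 nM final, 16 hr exposure at 37C and 0% CO2, luminescent detection.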

[12] = target: Estrogen receptor (Homo sapiens) (UniProt P03372); assay: qHTS assay to identify small molecule antagonists of the estrogen receptor alpha (ER-alpha) signaling pathway using the BG1 cell line in the presence of 0.1 nM 17-beta-estradiol (AID 1259244); further: nearly all actives have a fitted effect of over 50% in size; further: potency means the concentration at half of the fitted maximal effect
Chain of Estrogen receptor (Homo sapiens) (P03372 whole entry, looked up): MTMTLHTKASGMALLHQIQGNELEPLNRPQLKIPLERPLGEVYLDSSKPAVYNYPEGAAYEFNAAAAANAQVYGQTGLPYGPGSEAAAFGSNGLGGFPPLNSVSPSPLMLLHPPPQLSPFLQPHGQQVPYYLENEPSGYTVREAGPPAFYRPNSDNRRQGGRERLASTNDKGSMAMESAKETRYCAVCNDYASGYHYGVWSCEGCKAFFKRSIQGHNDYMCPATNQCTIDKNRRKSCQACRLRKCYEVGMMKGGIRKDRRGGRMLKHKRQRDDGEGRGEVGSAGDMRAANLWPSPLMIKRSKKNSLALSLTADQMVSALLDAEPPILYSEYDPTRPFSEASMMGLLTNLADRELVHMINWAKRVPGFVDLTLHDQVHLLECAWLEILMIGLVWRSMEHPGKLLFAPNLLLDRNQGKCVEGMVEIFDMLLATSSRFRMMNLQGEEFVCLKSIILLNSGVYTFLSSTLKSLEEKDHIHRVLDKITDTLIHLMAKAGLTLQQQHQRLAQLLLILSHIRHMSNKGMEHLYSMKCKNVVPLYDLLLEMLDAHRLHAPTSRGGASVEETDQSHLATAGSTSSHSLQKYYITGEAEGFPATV
Summary of the method: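 Reporter is a stably transfected luciferase under four estrogen responsive elements in VM7Luc4E2 cells expressing native full-length ER-alpha; inhibition of 0.1 nM (final) 17beta-estradiol-driven signal over 22 h is read by luminescence.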

[13] = qHTS assay to identify small molecule phospholipidosis (PLD) inducers (AID 1259344; active means well fitted curve in the direction sought with a large enough effect; an effect the other way counts as inactive or inconclusive)
Summary of the method: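 Cells (HepG2, 900 per well) attach for 4 h, receive LipidTOX Red and compound together, incubate 24 h at 37 C, are fixed 30 min with paraformaldehyde/Hoechst, then imaged at one site per well.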

[14] = qHTS assay to identify small molecule HDAC inhibitors (AID 1259364); further: potency means the concentration at half of the fitted maximal effect;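 further: wild-type HCT-116 cells with endogenous class I/II HDAC activity; nearly all actives have a fitted effect of over 45% in size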
Summary of the method: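 Quantitative high-throughput format: overnight-seeded HCT-116 cells got compounds for 2 hr at 37C; HDAC-Glo I/II reagent added, 30 min RT, luminescence measured.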

[15] = qHTS assay to identify small molecule HDAC inhibitors - cell viability counter screen (AID 1259365)
Summary of the method: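 Wild-type HCT-116 cells were seeded at 1,500 per well, incubated overnight at 37 C, then exposed to compounds in DMSO for 2hr. Viability was read by CellTiter-Glo luminescence after 30min at room temperature.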

[16] = qHTS assay to identify small molecule agonists of the sonic hedgehog signaling (Shh) pathway - cell viability counter screen (AID 1259366); further: nearly all actives have a fitted effect of over 50% in size
Summary of the method: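 NIH/3T3-derived 3T3 Gli1-Luc cells (stable Gli1-responsive firefly luciferase reporter) were seeded, rested 4 hr at 37 C/5% CO2, then exposed to compounds in DMSO for 24 hr; viability was read by CellTiter-Fluor fluorescence in the same wells.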

[17] = A CellTox Green Cytotoxicity Assay to monitor cytotoxicity in HEK293 cells - 8 hour (AID 1224884); further: nearly all actives have a fitted effect of over 35% in size
Summary of the method: as §3

[18] = qHTS assay to identify small molecule antagonists of the sonic hedgehog signaling (Shh) pathway - cell viability counter screen (AID 1259367); further: nearly all actives have a fitted effect of over 55% in size
Summary of the method: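 Cytotoxicity was assessed in parallel with Shh reporter activity by measuring live-cell protease fluorescence (CellTiter-Fluor) in NIH/3T3 cells stably carrying Gli1-Luc, treated with compound under conditioned medium stimulation for 23 hr plus 1 hr reagent incubation.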

[19] = qHTS assay to identify small molecule antagonists of the sonic hedgehog signaling (Shh) pathway (AID 1259369; calls by dose curve; further: nearly all actives have a fitted effect of over 45% in size; further: potency means the concentration at half of the fitted maximal effect)
Summary of the method: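 Stable Gli1-Luc reporter NIH/3T3 clone; quantitative HTS in stimulated mode with conditioned medium. Luminescence measured after 24hr compound treatment at 37 C.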

[20] = qHTS assay to identify small molecule agonists of the sonic hedgehog signaling (Shh) pathway (AID 1259368; calls by dose curve; further: series mostly up to about 92 µM; nearly all actives have a fitted effect of over 15% in size)
Summary of the method: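 Quantitative high-throughput format using a Gli1-driven firefly luciferase reporter line derived from NIH/3T3 cells. After a 24 hr compound treatment at 37 C and 5% CO2, luminescence reported Gli1 response element activity.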

SMILES | Potency [1] | Potency [2] | outcome [3] | Potency [4] | Potency [5] | Potency [6] | Potency [7] | Potency [8] | Potency [9] | outcome [10] | Potency [11] | Potency [12] | outcome [13] | Potency [14] | outcome [15] | Potency [16] | Potency [17] | Potency [18] | Potency [19] | Potency [20]
CCCCc1ccc2nc(NC(=O)OC)[nH]c2c1 | inactive | inactive | inactive | inactive | inactive | inactive | inactive | inactive | inactive | inactive | inactive | inactive | inactive | 10.6 µM (active) | inactive | inactive | – | – | – | –
c1ccc(CN(CC2=NCCN2)c2ccccc2)cc1 | inactive | inactive | – | – | inactive | inactive | inactive | inactive | inactive | inactive | – | – | inactive | inactive | inactive | inactive | inactive | inactive | inactive | –
CCCc1c2oc(C(=O)O)cc(=O)c2cc2c(=O)cc(C(=O)O)n(CC)c12 | inactive | inactive | inactive | inactive | inactive | – | inactive | inactive | inactive | inactive | – | – | – | inactive | inactive | inactive | – | inactive | inactive | inactive
CCCCCCCOC(=O)CCC | inactive | inactive | inactive | inactive | inactive | inactive | inactive | inactive | inactive | inactive | – | inactive | – | inactive | inactive | inactive | – | inactive | inactive | inactive
CC1=C2[C@H](/C=C(\C)C(=O)O)CC[C@@H](C)[C@H]2CC1 | inactive | inactive | inactive | 36 µM (active) | – | – | inactive | inactive | inactive | inactive | 31.8 µM (active) | 63.4 µM (active) | – | inactive | inactive | – | – | – | 56.5 µM (active) | –
CNCCC(Oc1ccccc1OC)c1ccccc1 (configuration not stated) | inactive | inactive | inactive | inactive | inactive | inactive | inactive | inactive | inactive | inactive | – | – | inactive | inactive | inactive | inactive | – | inactive | inactive | –
COc1ccccc1OCC(O)COC(N)=O (configuration not stated) | inactive | inactive | inactive | inactive | inactive | inactive | inactive | inactive | inactive | inactive | – | inactive | inactive | inactive | inactive | inactive | – | inactive | inactive | inactive
CC(C)CC(=O)OCc1ccccc1 | inactive | inactive | inactive | inactive | inactive | inactive | inactive | inactive | inactive | inactive | – | inactive | – | inactive | inactive | inactive | – | inactive | inactive | inactive
